# Results published in PubChem BioAssay (Tox21).
# Inconclusive results are not listed. Where a call stands in place of a potency, no number is given. Calls of active or inactive are those of the source. Calls come from the whole dose curve; as a rule, active = well fitted cell-killing curve with a large enough effect in the repeat runs; inconclusive = weak or mixed curves; inactive = flat fitted curve, though single readings scatter.
# Assay: qHTS assay to identify small molecule antagonists of the TGF-beta/Smad signaling pathway - cell viability counter screen (AID 1346824); note: nearly all actives have a fitted effect of over 50% in size
# Settings: SBE-bla HEK293T viability, CellTiter-Glo luminescence; series mostly up to 76.8 µM
# From the text: U.S. Tox21 Program National Center for Advancing Translational Sciences [NCATS] NIH Chemical Genomics Center [NCGC] U.S. Environmental Protection Agency [EPA] National Institutes of Environmental Health Sciences [NIEHS] National Toxicology Program [NTP] U.S. Food and Drug Administration [FDA] Tox21 Assay Overview: Transforming growth factor beta (TGF-beta) superfamily consists of a large number of structurally related dimeric proteins that act as hormones or local mediators in regulating a wide range of biological functions. This superfamily includes TGF-betas themselves, the bone morphogenetic proteins (BMPs) and the activins. These ligands induce oligomerization of serine/threonine receptor kinases and phosphorylate the cytoplasmic signaling molecules of Smad protein family. CellSensor SBE-bla HEK 293T cell line (Life Technologies, Carlsbad, CA), responsive to TGF-beta was used to screen Tox21 10K compound library for identification of agonists/antagonists of the Smad signaling pathway. This cell line contains a beta-lactamase reporter gene under control of the Smad binding element (SBE) stably integrated into HEK 293T cells. Also cytotoxicity of the compounds was tested in parallel by measuring the cell viability using CellTiter-Glo assay system in the same wells.
# Tox21 Assay Protocol Summary: SBE-bla HEK 293T cells were dispensed at 4,000/well in 5 uL of assay medium into black wall/clear-bottom 1536-well plates using a Multidrop Combi (ThermoFisher Scientific, Waltham, MA) dispenser. After the assay plates were incubated at 37 C and 5% CO2 for an overnight, 23 nL of compounds dissolved in DMSO, positive controls or DMSO only was transferred to the assay plate by a Pintool station (Kalypsys, San Diego, CA). Compound transfer was followed by the addition of 1 uL of 0.25 ng/mL TGF-beta1 or assay buffer using two separate tips of Flying Reagent Dispenser (FRD, Aurora Discovery, San Diego, CA). The assay plates were incubated at 37 C and 5% CO2 for 5 hr. One uL of LiveBLAzer B/G FRET substrate (Life Technologies) was added using a Flying Reagent Dispenser (FRD, Aurora Discovery, San Diego, CA) and the plates were incubated at room temperature for 2 hr. Fluorescence intensity (405 nm excitation, 460 nm and 530 nm emissions) was measured using an Envision plate reader (PerkinElmer, Shelton, CT). For cytotoxicity read, 4 uL of CellTiter-Glo reagent (Promega Corporation, Madison, WI) was added to each well of the assay plates using FRD. After 30 min incubation at room temperature, the luminescence intensity was measured using ViewLux plate reader (PerkinElmer).
row,SMILES,Potency
1,Nc1ncnc2nc[nH]c12,inactive
2,Nc1ccc(Cl)cc1Cl,inactive
3,Cc1ccc(C(=O)c2cc(O)c(O)c([N+](=O)[O-])c2)cc1,inactive
4,O=S(=O)(O)c1ccc(O)cc1,inactive
5,OCCO,inactive
6,O=C1OC2(c3cc(Br)c(O)c(Br)c3Oc3c2cc(Br)c(O)c3Br)c2c(Cl)c(Cl)c(Cl)c(Cl)c21,inactive
7,O=CCc1ccccc1,inactive
8,CC(C)OC=O,inactive
9,CC(C(=O)O)c1cccc(C(=O)c2ccccc2)c1 (stereo not given),inactive
10,c1ccc2sc(SSN3CCOCC3)nc2c1,inactive
11,O=C(O)c1ccccc1Nc1cccc(C(F)(F)F)c1,inactive
12,CC(CCC(=O)O)(c1ccc(O)cc1)c1ccc(O)cc1,inactive
13,CC1=CC2C3CC(C=C3C)C2C1 (stereo not given),inactive
14,CCCCC(CC)COP(=O)(OCC(CC)CCCC)OCC(CC)CCCC (stereo not given),inactive
15,CC(C)OB(OC(C)C)OC(C)C,inactive
16,O=C(COc1ccc(Cl)cc1)N1CCN(Cc2ccc3c(c2)OCO3)CC1,inactive
17,CCCc1c(OCCCCc2nn[nH]n2)ccc(C(C)=O)c1O,inactive
18,C#C[C@]1(O)CC[C@H]2[C@@H]3CCC4=Cc5oncc5C[C@]4(C)[C@H]3CC[C@@]21C,inactive
19,CN(C)C(=N)N=C(N)N,inactive
20,Cc1ccc2c(n1)Oc1ccc(C(C)C(=O)OCC(=O)N(C)C)cc1C2 (stereo not given),inactive

row,SMILES,Potency
1,C[Si](C)(C)O[Si](C)(C)C,inactive
2,c1cc(-c2ccncc2)ccn1,inactive
3,CN(C)CCC=C1c2ccccc2CCc2ccccc21,inactive
4,COc1ccc(C(=O)CC(=O)c2ccc(C(C)(C)C)cc2)cc1,inactive
5,CCCCC(CC)COCC1CO1 (stereo not given),inactive
6,S=C(NC1CCCCC1)NC1CCCCC1,inactive
7,O=C(/C=C/c1ccccc1)OCc1ccccc1,inactive
8,C=C(C)C1CC=C(C)CC1 (stereo not given),inactive
9,CCCCc1oc2ccccc2c1C(=O)c1cc(I)c(OCCN(CC)CC)c(I)c1,inactive
10,CCC(C)OC(=O)c1ccc(O)cc1 (stereo not given),inactive
11,COc1c(Cl)c(Cl)c(Cl)c(Cl)c1Cl,inactive
12,CCCC(=O)O,inactive
13,COC(=O)C1=C(C)NC(C)=C(C(=O)OCCN(C)Cc2ccccc2)C1c1cccc([N+](=O)[O-])c1 (stereo not given),inactive
14,Oc1ccc(O)cc1,inactive
15,Cc1c(OCC(F)(F)F)ccnc1CS(=O)c1nc2ccccc2[nH]1 (stereo not given),inactive
16,CC(=O)c1ccccn1,inactive
17,Nc1ccc(S(=O)(=O)Nc2cnc3ccccc3n2)cc1,inactive
18,CC1=CCC(C(C)(C)O)CC1 (stereo not given),inactive
19,COc1cccc2c1C(=O)c1c(O)c3c(c(O)c1C2=O)C[C@@](O)(C(=O)CO)C[C@@H]3O[C@H]1C[C@H](N)[C@H](O)[C@H](C)O1,inactive
20,Cc1cccc([N+](=O)[O-])c1C,inactive
